Measurements: a collection of fitness landscapes (doi:10.1016/j.celrep.2020.107928)
Over roughly 81,000 sequences, “one-hybrid fitness for binding parS DNA” has its median near -0.17; the highest 2% begin near 0.51. The sample as a whole holds a higher share of the highest values than the screen did.

B1: Caulobacter ParB omega fusion; a variant is named by its letters at X, in order, B8GW30 (parent)
chain: MESVVVGEPGMSEGRRGLGRGLSALLGEVDAAPAQAPGEQLGGSREAPIEILQRNPDQPRRTFREEDLEDLSNSIREKGVLQPILVRPSPDTAGEYQIVAGERAWRAAQRAGLKTVPIMVRELDDLAVLEIGIIENVQRADLNVLEEALSYKVLMEKFERTQENIAQTIGKSXSHVANXMRLLXLPDEVQSYLVSGELTAXHARAIAAAADPVALAKQIIEGGLSVRETEALARKAPNLSAGKSKGGRPPRVKDTDTQALESDLSSVLGLDVSIDHRGSTGTLTITYATLEQLDDLCNRLTRGI

Variants of: B1
Test: one-hybrid fitness for binding parS DNA (scaled: cognate 1, non-cognate 0); higher = stronger binding
Conditions: with parS DNA site
In short: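 Fitness is the rescaled log change in variant-to-wild-type read ratio, measured by Illumina sequencing of plasmids before and after bacterial one-hybrid selection. The scale puts cognate at 1 and non-cognate at 0. Selection of Caulobacter ParB libraries, four specificity codons randomised, took place in E. coli USO with a HIS3 reporter, site 19 bp from the promoter, over 48 hours at 37°C on M9-minus-histidine with 0.1 mM IPTG and 5 mM 3-AT.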

Row | Variant | one-hybrid fitness for binding parS DNA
1 | FRGV | ≤ 0.2
2 | TALQ | ≤ 0.2
3 | TKKR | ≤ 0.2
4 | PENA | ≤ 0.2
5 | HIPD | ≤ 0.2
6 | EYSL | ≤ 0.2
7 | RRRG | 0.706
8 | RRDG | 0.888
9 | RRNG | 0.704
10 | NRRG | ≤ 0.2
11 | RRQY | 0.441
12 | RRQQ | ≤ 0.2
13 | RRNE | ≤ 0.2
14 | DRRG | ≤ 0.2
15 | RRQG | 0.727
16 | NRNG | ≤ 0.2
17 | DRDG | ≤ 0.2
18 | YVYG | ≤ 0.2
19 | RGYW | ≤ 0.2
20 | HTNV | ≤ 0.2
21 | TDNV | ≤ 0.2
22 | ASRA | ≤ 0.2
23 | KASS | ≤ 0.2
24 | EPDT | ≤ 0.2
25 | GAHV | ≤ 0.2
26 | SLDA | ≤ 0.2

Row | Variant | one-hybrid fitness for binding parS DNA
27 | LSDS | ≤ 0.2
28 | IIGF | ≤ 0.2
29 | RRLG | 0.794
30 | RRLK | ≤ 0.2
31 | RRLR | ≤ 0.2
32 | RRHG | 0.72
33 | RRHY | 0.446
34 | RRHM | 0.424
35 | PSWH | ≤ 0.2
36 | LPFA | 0.253
37 | KMLG | ≤ 0.2
38 | FRSR | ≤ 0.2
39 | LSWR | ≤ 0.2
40 | TGKS | ≤ 0.2
41 | LTAC | ≤ 0.2
42 | RKSF | ≤ 0.2
43 | RKWP | ≤ 0.2
44 | RKNK | ≤ 0.2
45 | RKNT | 0.723
46 | RKSQ | ≤ 0.2
47 | RKCT | 0.803
48 | RKST | 0.749
49 | RKNM | 0.234
50 | RKCY | 0.369
51 | RKWH | ≤ 0.2
52 | RKCK | ≤ 0.2

Row | Variant | one-hybrid fitness for binding parS DNA
53 | RKWT | 0.759
54 | AHCT | ≤ 0.2
55 | SYTS | ≤ 0.2
56 | LAQL | ≤ 0.2
57 | LSDG | ≤ 0.2
58 | ISTA | ≤ 0.2
59 | MTHL | ≤ 0.2
60 | CYFG | ≤ 0.2
61 | RKLT | 0.856
62 | RKIY | 0.352
63 | RKIT | 0.675
64 | RKLN | 0.351
65 | RKYK | ≤ 0.2
66 | RKLH | 0.223
67 | RKPT | 0.412
68 | RKHP | ≤ 0.2
69 | RKYF | ≤ 0.2
70 | RKYT | 0.868
71 | RKHT | 0.756
72 | RKHH | ≤ 0.2
73 | YKNL | ≤ 0.2
74 | VDMS | ≤ 0.2
75 | HRNI | ≤ 0.2
76 | NWKR | ≤ 0.2
77 | FKRH | ≤ 0.2
78 | TTLP | ≤ 0.2

Row | Variant | one-hybrid fitness for binding parS DNA
79 | LGQS | ≤ 0.2
80 | DPGV | ≤ 0.2
81 | ITRV | ≤ 0.2
82 | WNTN | ≤ 0.2
83 | RKDT | 0.832
84 | RKGT | 0.764
85 | RKDY | 0.38
86 | RKDK | ≤ 0.2
87 | RKQH | ≤ 0.2
88 | RKQP | ≤ 0.2
89 | RKRQ | ≤ 0.2
90 | RKRR | ≤ 0.2
91 | RKGQ | ≤ 0.2
92 | RKQT | 0.729
93 | RKGM | 0.262
94 | RKRT | 0.658
95 | TDGD | ≤ 0.2
96 | RCPL | ≤ 0.2
97 | WHLG | ≤ 0.2
98 | CRRN | ≤ 0.2
99 | ITGW | ≤ 0.2
100 | RLDQ | ≤ 0.2
101 | RLDF | 0.229
102 | RLDC | 0.938
103 | RLNE | ≤ 0.2
104 | RLNC | 0.94

Row | Variant | one-hybrid fitness for binding parS DNA
105 | RLNK | ≤ 0.2
106 | TYDG | ≤ 0.2
107 | RNYT | 0.66
108 | RNRT | 0.786
109 | RNSY | 0.399
110 | RNWF | ≤ 0.2
111 | RNSM | 0.238
112 | RNWY | 0.275
113 | RNIT | 0.427
114 | RNRM | 0.345
115 | RNRR | ≤ 0.2
116 | RNPT | 0.307
117 | RNWT | 0.535
118 | RNST | 0.746
119 | QFRW | ≤ 0.2
120 | LVVI | ≤ 0.2
121 | PETN | ≤ 0.2
122 | YEDL | ≤ 0.2
123 | KWKD | ≤ 0.2
124 | VTLP | ≤ 0.2
125 | HAAI | ≤ 0.2
126 | PKVP | ≤ 0.2
127 | RNQR | ≤ 0.2
128 | RNLP | ≤ 0.2
129 | RNHD | ≤ 0.2
130 | RNHT | 0.723

Row | Variant | one-hybrid fitness for binding parS DNA
131 | RNGY | 0.306
132 | RNQM | 0.228
133 | RNQT | 0.74
134 | RNLT | 0.683
135 | RNGT | 0.696
136 | RNHN | 0.346
137 | RNLH | ≤ 0.2
138 | RNGR | ≤ 0.2
139 | QRGN | ≤ 0.2
140 | GVHD | ≤ 0.2
141 | VTSQ | ≤ 0.2
142 | MGWS | ≤ 0.2
143 | QCRG | ≤ 0.2
144 | QHQC | ≤ 0.2
145 | LAPW | ≤ 0.2
146 | HMRI | ≤ 0.2
147 | VDML | ≤ 0.2
148 | HQSC | ≤ 0.2
149 | DSFI | ≤ 0.2
150 | LCFF | ≤ 0.2
151 | ETSR | ≤ 0.2
152 | RNCQ | ≤ 0.2
153 | RNCT | 0.612
154 | RNCM | ≤ 0.2
